Assay results reported in PubChem BioAssay AID1159580 (chemical genetic matrix, 2015).
About 2,000 (36%) of roughly 5,500 compounds were called active. Inconclusive results (about 18%) are left out. No stated cut-off is given here; in the data, active means normalized growth mostly below about 0.91 (no sharp cut-off); inconclusive means no clear call, values can overlap the other calls; inactive means mostly above about 0.92. Some of the results follow.

Experiment: chemical genetic growth profiling, strain panel (AID 1159580);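 further: tested at 20 µM; growth read once vehicle control cultures reached saturation at 30 °C; 1 = growth at the plate median or of vehicle wells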
Details: growth OD

Measured: normalized growth

C=CCCCCCCCCCCCC(O)CC(O)CO (centres undefined)
inactive: S. cerevisiae deletion strains, locus YJR043C, strain POL32, stronger effect = lower value 0.952 | S. cerevisiae deletion strains, locus YJR075W, strain HOC1, stronger effect = lower value 0.896 | S. cerevisiae deletion strains, locus YKL068W, stronger effect = lower value 0.995 | S. cerevisiae deletion strains, locus YKL085W, strain MDH1 (second series), stronger effect = lower value 0.96 | S. cerevisiae deletion strains, locus YKL085W, strain MDH1, stronger effect = lower value 0.96 | S. cerevisiae deletion strains, locus YKL160W, strain elf1, stronger effect = lower value 0.989 | S. cerevisiae deletion strains, locus YKL190W, strain CNB1, stronger effect = lower value 0.947 | S. cerevisiae deletion strains, locus YKR026C, strain gcn3, stronger effect = lower value 0.988 | S. cerevisiae deletion strains, locus YKR091W, strain srl3, stronger effect = lower value 0.995 | S. cerevisiae deletion strains, locus YLL001W, strain dnm1, stronger effect = lower value 0.976 | S. cerevisiae deletion strains, locus YLL026W, stronger effect = lower value 0.997 | S. cerevisiae deletion strains, locus YLL041C, strain sdh2, stronger effect = lower value 0.998 | S. cerevisiae deletion strains, locus YLR027C, strain aat2, stronger effect = lower value 0.999 | S. cerevisiae deletion strains, locus YLR039C, strain RIC1, stronger effect = lower value 0.996 | S. cerevisiae deletion strains, locus YLR058C, strain SHM2, stronger effect = lower value 0.944 | S. cerevisiae deletion strains, locus YLR102C, strain apc9, stronger effect = lower value 0.99 | S. cerevisiae deletion strains, locus YLR221C, strain rsa3, stronger effect = lower value 0.998 | S. cerevisiae deletion strains, locus YLR258W, strain gsy2, stronger effect = lower value 1.01 | S. cerevisiae deletion strains, locus YLR262C, strain YPT6 (second series), stronger effect = lower value 1.01 | S. cerevisiae deletion strains, locus YLR262C, strain YPT6, stronger effect = lower value 0.959 | S. cerevisiae deletion strains, locus YLR268W, strain sec22, stronger effect = lower value 0.971 | S. cerevisiae deletion strains, locus YLR320W, strain mms22, stronger effect = lower value 0.985 | S. cerevisiae deletion strains, locus YLR342W, strain FKS1, stronger effect = lower value 1 | S. cerevisiae deletion strains, locus YLR357W, strain rsc2, stronger effect = lower value 0.975 | S. cerevisiae deletion strains, locus YLR370C, strain arc18, stronger effect = lower value 0.993 | S. cerevisiae deletion strains, locus YLR371W, strain rom2, stronger effect = lower value 0.952 | S. cerevisiae deletion strains, locus YLR384C, strain iki3, stronger effect = lower value 0.997 | S. cerevisiae deletion strains, locus YML016C, strain PPZ1, stronger effect = lower value 0.988 | S. cerevisiae deletion strains, locus YML120C, strain ndi1, stronger effect = lower value 0.995 | S. cerevisiae deletion strains, locus YML124C, strain tub3, stronger effect = lower value 0.991 | S. cerevisiae deletion strains, locus YMR058W, strain fet3, stronger effect = lower value 1.01 | S. cerevisiae deletion strains, locus YMR078C, strain ctf18, stronger effect = lower value 0.964 | S. cerevisiae deletion strains, locus YMR125W, strain sto1, stronger effect = lower value 0.979 | S. cerevisiae deletion strains, locus YMR129W, stronger effect = lower value 0.988 | S. cerevisiae deletion strains, locus YMR205C, strain PFK2, stronger effect = lower value 0.974 | S. cerevisiae deletion strains, locus YMR231W, strain pep5, stronger effect = lower value 0.995 | S. cerevisiae deletion strains, locus YMR263W, strain SAP30, stronger effect = lower value 0.955 | S. cerevisiae deletion strains, locus YMR307W, strain GAS1, stronger effect = lower value 0.792 | S. cerevisiae deletion strains, locus YNL067W, strain RPL9B, stronger effect = lower value 0.903 | S. cerevisiae deletion strains, locus YNL071W, strain lat1, stronger effect = lower value 0.989 | S. cerevisiae deletion strains, locus YNL128W, strain TEP1, stronger effect = lower value 0.924 | S. cerevisiae deletion strains, locus YNL153C, strain GIM3, stronger effect = lower value 0.979 | S. cerevisiae deletion strains, locus YNL209W, strain ssb2, stronger effect = lower value 1 | S. cerevisiae deletion strains, locus YNL248C, strain rpa49, stronger effect = lower value 0.993 | S. cerevisiae deletion strains, locus YNL250W, strain rad50, stronger effect = lower value 0.939 | S. cerevisiae deletion strains, locus YNL271C, strain bni1, stronger effect = lower value 0.953 | S. cerevisiae deletion strains, locus YNL322C, strain KRE1 (second series), stronger effect = lower value 0.981 | S. cerevisiae deletion strains, locus YNL322C, strain KRE1, stronger effect = lower value 0.979 | S. cerevisiae deletion strains, locus YNR049C, strain mso1, stronger effect = lower value 0.995 | S. cerevisiae deletion strains, locus YNR052C, strain pop2, stronger effect = lower value 0.946 | S. cerevisiae deletion strains, locus YOL006C, strain TOP1, stronger effect = lower value 0.808 | S. cerevisiae deletion strains, locus YOL012C, strain htz1 1.72 | S. cerevisiae deletion strains, locus YOR001W, strain rrp6, stronger effect = lower value 0.998 | S. cerevisiae deletion strains, locus YOR069W, strain VPS5, stronger effect = lower value 0.978 | S. cerevisiae deletion strains, locus YOR070C, strain gyp1, stronger effect = lower value 0.992 | S. cerevisiae deletion strains, locus YOR080W, strain dia2, stronger effect = lower value 0.998 | S. cerevisiae deletion strains, locus YOR083W, strain WHI5, stronger effect = lower value 0.965 | S. cerevisiae deletion strains, locus YOR106W, strain vam3, stronger effect = lower value 1.02 | S. cerevisiae deletion strains, locus YOR136W, strain idh2, stronger effect = lower value 0.935 | S. cerevisiae deletion strains, locus YOR144C, strain elg1, stronger effect = lower value 0.982 | S. cerevisiae deletion strains, locus YOR265W, strain rbl2, stronger effect = lower value 1 | S. cerevisiae deletion strains, locus YOR270C, strain vph1, stronger effect = lower value 1.01 | S. cerevisiae deletion strains, locus YOR290C, strain snf2, stronger effect = lower value 0.93 | S. cerevisiae deletion strains, locus YOR316C, strain cot1, stronger effect = lower value 0.977 | S. cerevisiae deletion strains, locus YPL051W, strain arl3, stronger effect = lower value 0.999 | S. cerevisiae deletion strains, locus YPL055C, strain LGE1, stronger effect = lower value 0.843 | S. cerevisiae deletion strains, locus YPL078C, strain atp4, stronger effect = lower value 0.986 | S. cerevisiae deletion strains, locus YPL106C, strain sse1, stronger effect = lower value 1.01 | S. cerevisiae deletion strains, locus YPL240C, strain hsp82, stronger effect = lower value 1 | S. cerevisiae deletion strains, locus YPL241C, strain CIN2, stronger effect = lower value 0.987 | S. cerevisiae deletion strains, locus YPR119W, strain clb2, stronger effect = lower value 0.989 | S. cerevisiae deletion strains, locus YPR141C, strain kar3, stronger effect = lower value 1 | S. cerevisiae deletion strains, locus YPR163C, strain tif3, stronger effect = lower value 0.95 | S. cerevisiae deletion strains, locus YPR167C, strain met16, stronger effect = lower value 0.964 | S. cerevisiae deletion strains, strain wtn01, stronger effect = lower value 0.904
active: S. cerevisiae deletion strains, locus YKL009W, strain mrt4, stronger effect = lower value 0.852 | S. cerevisiae deletion strains, locus YKR001C, strain vps1, stronger effect = lower value 0.839 | S. cerevisiae deletion strains, locus YLR330W, strain CHS5, stronger effect = lower value 0.917 | S. cerevisiae deletion strains, locus YLR342W, strain FKS1 (second series), stronger effect = lower value 0.756 | S. cerevisiae deletion strains, locus YLR418C, strain cdc73, stronger effect = lower value 0.759 | S. cerevisiae deletion strains, locus YML032C, strain rad52, stronger effect = lower value 0.869 | S. cerevisiae deletion strains, locus YMR223W, strain ubp8, stronger effect = lower value 0.858 | S. cerevisiae deletion strains, locus YNL233W, strain BNI4, stronger effect = lower value 0.834 | S. cerevisiae deletion strains, locus YNL298W, strain CLA4, stronger effect = lower value 0.907 | S. cerevisiae deletion strains, locus YNL307C, strain MCK1, stronger effect = lower value 0.499 | S. cerevisiae deletion strains, locus YOL147C, strain pex11, stronger effect = lower value 0.778 | S. cerevisiae deletion strains, locus YOR061W, strain CKA2, stronger effect = lower value 0.635 | S. cerevisiae deletion strains, locus YOR184W, strain ser1, stronger effect = lower value 0.719 | S. cerevisiae strains, strain wild type, stronger effect = lower value 0.861
